Assay results taken from PubChem BioAssay.

Experiments:
[1] = tested on: Botulinum neurotoxin type F light chain protease (Clostridium botulinum); test: Clostridium botulinum type F light chain protease inhibitors, microsphere substrate cleavage, validation (AID 588459); conditions: multiplex microsphere protease substrate cleavage assay, flow cytometry; at 10 µM; stronger effect = higher value
[2] = molecular target: Botulinum neurotoxin type A (Clostridium botulinum) (UniProt P0DPI0); test: BoNT/A light chain protease inhibitors, biochemical, multiplex microsphere flow cytometry, validation set (AID 588460); conditions: at 10 µM, stronger effect = higher value
[3] = molecular target: Lethal factor (Bacillus anthracis) (UniProt P15917); test: Bacillus anthracis lethal factor inhibition, microsphere flow cytometry protease assay, validation at 10 µM (AID 588461); conditions: multiplex microsphere protease cleavage assay, stronger effect = higher value

Measured: inhibition

CCOC(=O)Nc1ccc2c(c1)N(C(=O)CCN1CCOCC1)c1ccccc1S2
inactive: [1] -1.6% | [2] -1.4% | [3] 0.2%

CCc1cn([C@H]2C[C@H](O)[C@@H](CO)O2)c(=O)[nH]c1=O
inactive: [1] -0.5% | [2] -2.2% | [3] 1.6%

CCC1(c2ccccc2)NC(=S)N(c2ccc(C)c(C)c2)N1 (stereo not drawn)
inactive: [1] 1% | [2] -0.8% | [3] -3%

COCC(C)NC(=O)c1ccc(CN2CCc3ccccc3C2)cc1 (stereo not drawn)
inactive: [1] 5.2% | [2] 0% | [3] -7.8%

COc1ccc(C(=O)/C=C/c2cc(C(=O)O)cc3c2OCOC3)c(O)c1
inactive: [1] 1.3% | [2] -0.8% | [3] 4.4%

C=CC1=C(C(=O)O)N2C(=O)C(NC(=O)Cc3ccccc3)C2SC1 (stereo not drawn)
inactive: [1] 2.1% | [2] 0.1% | [3] -3.4%

Cc1cc(C)c2c(CCl)cc(=O)oc2c1
inactive: [1] -4.3% | [2] -1.5% | [3] -3.4%

O=C(O)CCCc1ccccc1
inactive: [1] -3.3% | [2] -2.3% | [3] -6.6%

COC(=O)C1=CN(Cc2cccs2)C=C(C(=O)OC)C1c1cccc(Cl)c1
inactive: [1] -4.5% | [2] -0.4% | [3] -4%

c1ccc2c3c(c(CN4CCCCC4)cc2c1)COC3
inactive: [1] 5.7% | [2] -1% | [3] 0.6%

O=C(CCc1c[nH]c2ccccc12)NCc1ccco1
inactive: [1] 2.9% | [2] 0.2% | [3] 5.8%
